# Test results as given in PubChem BioAssay (NCI).
# Compounds without any hit were thinned out: in the full panel of roughly 83,000, 20% have a hit.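 Cells were grown in 96-well plates and exposed to the test compound at a single concentration for 48 hours; results are reported as percent growth, with values below 10 considered active.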 Calls of active or inactive are those of the source.
# System: RXF 393 renal
# Assay: NCI-60 one-dose screen, 48 h (100 = growth as untreated, 0 = no growth, -100 = all killed)
# Conditions: 10 µM unless noted
row,SMILES,growth
1,CCN(CC)CCOc1ccc(-c2c(-c3ccccc3)c(=O)oc3ccccc23)cc1,71.9% (inactive)
2,Nc1nc(=S)c2ncn(C3OC(COP(=O)(O)O)C(O)C3O)c2[nH]1 (stereo not drawn),13.9% (inactive)
3,COc1ccc(/C=N/NC(=O)CCN2c3ccccc3Sc3ccccc32)cc1,66.6% (inactive)
4,c1cnc2[nH]cc(-c3csc(-c4cn(CCCN5CCOCC5)c5ccccc45)n3)c2c1,24.9% (inactive)
5,S=C1CCSC(=S)N1CCCN1C(=S)CCSC1=S,57.9% (inactive)
6,COc1ccc(C(=O)Nc2ncc(Cc3ccc(F)cc3)s2)cc1,7.03% (active)
7,C=C1C(=O)O[C@H]2[C@H]1CC/C(COC(=O)NCc1cc[nH]c1)=C\CC[C@@]1(C)O[C@@H]21,31.1% (inactive)
8,CN(C)CCCC1(c2ccc(F)cc2)OCc2cc(-c3cccc4[nH]ccc34)ccc21 (stereo not drawn),37.6% (inactive)
9,COC(C(=O)[C@@H](O)[C@@H](C)O)[C@@H]1Cc2cc3cc(O[C@H]4C[C@@H](O[C@H]5C[C@@H](O)[C@H](O)C(C)O5)[C@H](O)C(C)O4)c(C)c(O)c3c(O)c2C(=O)[C@H]1O[C@H]1C[C@@H](O[C@H]2C[C@@H](O[C@H]3C[C@@H](O)[C@H](OC)C(C)O3)[C@@H](O)C(C)O2)[C@H](O)C(C)O1 (stereo partly drawn),-55.4% (active)
10,CCNc1cc(-c2cccc(OC(F)(F)F)c2)nc2ccc(N3CCCC3)cc12,33.7% (inactive)
11,CCNc1nc(-c2ccc(Cl)c(OC)c2)c(-c2ccnc(NCCCNS(=O)(=O)c3ccc(Cl)cc3)n2)s1,70.2% (inactive)
12,Cc1nc2c(=O)[nH]c(SCC(=O)Nc3cccc(F)c3)nc2[nH]c1=O,106% (inactive)
13,Cc1ccc(-c2nc3nc(-c4ccc(F)cc4)nc(N4CCNCC4)c3o2)cc1,109% (inactive)
14,O=C(/C=C(/C=C/c1cccc2[nH]ccc12)OB(F)F)/C=C/c1cccc2[nH]ccc12,-87.2% (active)
15,Oc1c(Cl)cc(Cl)c2ccc(Cn3cc(-c4cc(C(F)(F)F)cc(C(F)(F)F)c4)nn3)nc12,-12.8% (active)
16,CC[C@@H](C(=O)[C@@H](C)[C@@H](O)[C@H](C)[C@@H]1O[C@@H]([C@@H](CC)C(=O)NCCc2ccc(F)cc2)CC[C@@H]1C)C1O[C@]2(C=CC(=O)[C@]3(CC[C@@](C)([C@H]4CC[C@](O)(CC)[C@H](C)O4)O3)O2)[C@H](C)C[C@@H]1C (stereo partly drawn),42.7% (inactive)
17,c1cc2[nH]ncc2cc1-c1nc2ccc3[nH]ncc3c2c2c1CCCC2,-15.8% (active)
18,C#CCOc1cccc(Nc2ncnc3c(NC(=O)C=C)cccc23)c1,-3.19% (active)
19,N#Cc1cnc(NCCc2ccncc2)nc1-n1cnc2ccccc21,52.7% (inactive)
20,CCOC(=O)c1c(NC(=O)c2ccc(C(C)C)cc2)sc2c(CN(C)C)c(O)ccc12,44.2% (inactive)
21,COc1ccc(N2CCC(=O)NC2=S)cc1,109% (inactive)
22,Oc1c(Cl)cc(Cl)c2ccc(Cn3cc(-c4cc(F)cc(F)c4)nn3)nc12,25.6% (inactive)
23,CO/N=C(/C)c1ccc(NC(=O)CSc2nnc(-c3ccncc3)n2-c2ccccc2)cc1,4.02% (active)
24,O=C1c2cccnc2C(=O)c2c1c(C(=O)NCCn1ccnc1)c1ccccn21,59.7% (inactive)
25,O=C1NC(=O)c2c1c1c3ccccc3ccc1c1[nH]c3ccc(Br)cc3c21,11.6% (inactive)
26,Cc1ccc(-c2nc3nc(-c4ccccc4)nc(N4CCNCC4)c3o2)cc1,-81.2% (active)
27,CC(C)(C)n1cc(-c2ccnc(NCCNS(=O)(=O)c3cccc(F)c3)c2)c(-c2ccccc2)n1,96.8% (inactive)
28,Cc1c(-n2nnc(-c3nc4ccccc4s3)c2N)c(=O)n(-c2ccccc2)n1C,121% (inactive)

# System: SF-268 CNS
# Assay: as above
# Conditions: 10 µM unless noted
row,SMILES,growth
1,Cc1ccc(Cl)cc1Nc1nc(C(F)(F)F)ccc1C(=O)N/N=C/c1cccnc1,27.7% (inactive)
2,Fc1ccc(-c2nn(-c3ccccc3)cc2-c2nc3ccccc3o2)cc1,58.5% (inactive)
3,CCOC(=O)C(=Cc1cccc(Br)c1)C(=O)OCC,25.7% (inactive)
4,COc1cccc(NC(=O)Cn2cc(CN3CCN(c4ccnc5cc(Cl)ccc45)CC3)nn2)c1,84.7% (inactive)
5,CCOC(=O)c1cc2c(=O)oc3ccccc3c2oc1=O,108% (inactive)
6,O=C(Nc1cc(Cl)ccc1O)c1ccc(Nc2ccnc(C(F)(F)F)c2)cc1,69.1% (inactive)
7,C=C(C)[C@@H]1CC[C@]2(C(=O)O)CC[C@]3(C)[C@H](CC[C@@H]4[C@@]5(C)C[C@@H](Cc6cn(CCO[C@@H]7O[C@H](COC(C)=O)[C@H](OC(C)=O)[C@H](OC(C)=O)[C@H]7OC(C)=O)nn6)[C@H](O)C(C)(C)[C@@H]5CC[C@]43C)[C@@H]12,61.2% (inactive)
8,CC(C)CCC[C@@H](C)[C@H]1CC[C@H]2[C@@H]3CC=C4C[C@@H](C(C(=O)O)C(=O)O)CC[C@]4(C)[C@H]3CC[C@]12C,-24.6% (active)
9,O=S(=O)(Nc1ccc(Cl)cc1)c1ccc(-c2cnc(C3CC3)o2)cc1,43.5% (inactive)
10,C#CCOc1ccc2ncnc(Nc3ccc(NC(=O)CCl)cc3)c2c1,-7.47% (active)
11,CCOC(=O)C1=C(NC)OCC1=O,98.6% (inactive)
12,COC(=O)c1c2c(c(C)[n+]([O-])c1C)C(=O)C=C(NCc1ccc(Br)cc1)C2=O,-43.7% (active)
13,CCN(CC)CCOc1ccc(-c2c(-c3ccccc3)c(=O)oc3ccccc23)cc1,87.4% (inactive)
14,Nc1nc(=S)c2ncn(C3OC(COP(=O)(O)O)C(O)C3O)c2[nH]1 (stereo not drawn),28.2% (inactive)
15,COc1ccc(/C=N/NC(=O)CCN2c3ccccc3Sc3ccccc32)cc1,96.7% (inactive)
16,c1cnc2[nH]cc(-c3csc(-c4cn(CCCN5CCOCC5)c5ccccc45)n3)c2c1,52.3% (inactive)
17,S=C1CCSC(=S)N1CCCN1C(=S)CCSC1=S,87.2% (inactive)
18,COc1ccc(C(=O)Nc2ncc(Cc3ccc(F)cc3)s2)cc1,50.6% (inactive)
19,C=C1C(=O)O[C@H]2[C@H]1CC/C(COC(=O)NCc1cc[nH]c1)=C\CC[C@@]1(C)O[C@@H]21,64.9% (inactive)
20,CN(C)CCCC1(c2ccc(F)cc2)OCc2cc(-c3cccc4[nH]ccc34)ccc21 (stereo not drawn),41% (inactive)

row,SMILES,growth
1,COC(C(=O)[C@@H](O)[C@@H](C)O)[C@@H]1Cc2cc3cc(O[C@H]4C[C@@H](O[C@H]5C[C@@H](O)[C@H](O)C(C)O5)[C@H](O)C(C)O4)c(C)c(O)c3c(O)c2C(=O)[C@H]1O[C@H]1C[C@@H](O[C@H]2C[C@@H](O[C@H]3C[C@@H](O)[C@H](OC)C(C)O3)[C@@H](O)C(C)O2)[C@H](O)C(C)O1 (stereo partly drawn),14.2% (inactive)
2,CCNc1cc(-c2cccc(OC(F)(F)F)c2)nc2ccc(N3CCCC3)cc12,48.8% (inactive)
3,CCNc1nc(-c2ccc(Cl)c(OC)c2)c(-c2ccnc(NCCCNS(=O)(=O)c3ccc(Cl)cc3)n2)s1,60.4% (inactive)
4,Cc1nc2c(=O)[nH]c(SCC(=O)Nc3cccc(F)c3)nc2[nH]c1=O,102% (inactive)
5,Cc1ccc(-c2nc3nc(-c4ccc(F)cc4)nc(N4CCNCC4)c3o2)cc1,96.7% (inactive)
6,O=C(/C=C(/C=C/c1cccc2[nH]ccc12)OB(F)F)/C=C/c1cccc2[nH]ccc12,2.01% (active)
7,Oc1c(Cl)cc(Cl)c2ccc(Cn3cc(-c4cc(C(F)(F)F)cc(C(F)(F)F)c4)nn3)nc12,77.2% (inactive)
8,CC[C@@H](C(=O)[C@@H](C)[C@@H](O)[C@H](C)[C@@H]1O[C@@H]([C@@H](CC)C(=O)NCCc2ccc(F)cc2)CC[C@@H]1C)C1O[C@]2(C=CC(=O)[C@]3(CC[C@@](C)([C@H]4CC[C@](O)(CC)[C@H](C)O4)O3)O2)[C@H](C)C[C@@H]1C (stereo partly drawn),24.2% (inactive)
9,c1cc2[nH]ncc2cc1-c1nc2ccc3[nH]ncc3c2c2c1CCCC2,25.1% (inactive)
10,C#CCOc1cccc(Nc2ncnc3c(NC(=O)C=C)cccc23)c1,20.7% (inactive)
11,N#Cc1cnc(NCCc2ccncc2)nc1-n1cnc2ccccc21,53% (inactive)
12,CCOC(=O)c1c(NC(=O)c2ccc(C(C)C)cc2)sc2c(CN(C)C)c(O)ccc12,91.4% (inactive)
13,COc1ccc(N2CCC(=O)NC2=S)cc1,99.8% (inactive)
14,Oc1c(Cl)cc(Cl)c2ccc(Cn3cc(-c4cc(F)cc(F)c4)nn3)nc12,97.2% (inactive)
15,CO/N=C(/C)c1ccc(NC(=O)CSc2nnc(-c3ccncc3)n2-c2ccccc2)cc1,13.4% (inactive)
16,O=C1c2cccnc2C(=O)c2c1c(C(=O)NCCn1ccnc1)c1ccccn21,23.6% (inactive)
17,O=C1NC(=O)c2c1c1c3ccccc3ccc1c1[nH]c3ccc(Br)cc3c21,14% (inactive)
18,Cc1ccc(-c2nc3nc(-c4ccccc4)nc(N4CCNCC4)c3o2)cc1,-67.2% (active)
19,CC(C)(C)n1cc(-c2ccnc(NCCNS(=O)(=O)c3cccc(F)c3)c2)c(-c2ccccc2)n1,97.7% (inactive)
20,Cc1c(-n2nnc(-c3nc4ccccc4s3)c2N)c(=O)n(-c2ccccc2)n1C,99.8% (inactive)
